From PubChem
Rows were chosen to be rich in hits. Some 3.5% of all compounds tested hit in one or more screens of this group.
TEAD-YAP inh: TEAD-YAP interaction inhibition; inhibition, % at 9.12 µM; AID 1259422; 640,000 compounds, 1.4% hits; HEK-TIYL cells, TEAD-Gal4/YAP UAS-luciferase luminescence; in the data active = inhibition above about 32%;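 also: 0% = median of test compound wells and 100% = reference inhibitor wells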
MITF primary: blocks human microphthalmia-associated transcription factor; O75030; 650,000 compounds, 0.91% hits; AID 1259374; inhibition, % at 2.6 µM; AlphaScreen MITF homodimerization, bead proximity signal; in the data active = inhibition above about 50%;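 also: 0% = vehicle wells with protein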
FBW7 activator: activators of human E3 ligase FBW7. Q969H0. AlphaScreen FBW7–phospho-cyclin E peptide binding, activator screen. normalized activity (activation), % at 26.1 µM. 650,000 compounds, 0.13% hits. AID 1259310; in the data active = normalized activity above about 1.9%;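 also: purified mutant Fbw7 with reduced substrate affinity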
Target sequence (Q969H0 whole entry, looked up): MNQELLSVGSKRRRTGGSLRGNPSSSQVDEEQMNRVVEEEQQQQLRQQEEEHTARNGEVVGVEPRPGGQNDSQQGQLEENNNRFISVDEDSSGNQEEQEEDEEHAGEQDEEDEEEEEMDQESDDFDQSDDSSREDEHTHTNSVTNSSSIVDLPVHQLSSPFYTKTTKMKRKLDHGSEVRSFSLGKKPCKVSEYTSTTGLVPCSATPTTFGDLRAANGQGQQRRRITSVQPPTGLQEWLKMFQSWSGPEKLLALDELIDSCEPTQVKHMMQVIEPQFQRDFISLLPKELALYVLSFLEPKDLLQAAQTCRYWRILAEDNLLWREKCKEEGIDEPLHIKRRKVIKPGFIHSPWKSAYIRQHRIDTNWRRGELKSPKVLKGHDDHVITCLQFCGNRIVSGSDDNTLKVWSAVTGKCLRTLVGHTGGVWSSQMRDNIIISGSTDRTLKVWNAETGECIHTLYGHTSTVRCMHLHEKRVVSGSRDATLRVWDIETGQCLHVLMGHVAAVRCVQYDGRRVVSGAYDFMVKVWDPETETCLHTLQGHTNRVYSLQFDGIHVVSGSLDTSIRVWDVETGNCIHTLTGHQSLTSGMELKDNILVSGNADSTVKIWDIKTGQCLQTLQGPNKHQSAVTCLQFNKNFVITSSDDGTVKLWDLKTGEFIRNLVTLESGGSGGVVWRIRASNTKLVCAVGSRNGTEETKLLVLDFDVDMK
GPR151 activ: activators of human GPR151; Q8TDV0; PathHunter beta-arrestin GPR151 cells, luminescence; activation, % at 11.2 µM; 650,000 compounds, 1% hits; AID 1508602; in the data active = activation above about 4.9%;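 also: 0% = median of compound wells and 100% = cells with positive control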
GPR151 conf act: human GPR151 activation, confirmation screen. shares compounds with GPR151 activ. GPR151 PathHunter beta-arrestin cells, luminescence, 90 min; % of EA-reagent control over plate median. activation, % at 11.2 µM. 6,700 tested, under 10 active;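 active = mean percent activation across replicates above the confirmation screen cutoff of 4.91%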
GPR119 ag: counter-screen for GPR151 activators: effect on human GPR119. shares compounds with GPR151 activ. GPR119 PathHunter beta-arrestin cells, luminescence, 90 min; 0 = compound-well median, 100 = enzyme-acceptor control. 6,700 compounds, 0.3% hits. AID 1508611. activation, % at 11.2 µM;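 active = mean percent activation in the counterscreen above 29.09%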;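 also: counterscreen on off-target GPR119 to flag nonselective hits from the GPR151 activator screen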
* = called active by the depositor; / = no result shown.

SMILES	TEAD-YAP inh	MITF primary	FBW7 activator	GPR151 activ	GPR151 conf act	GPR119 ag
O=C1NC(=Nc2ccc(O)cc2)S/C1=C/c1ccccc1	2	18	0	-1	/	/
O=C(COc1ccccc1Cl)NC1CCCCCC1	-53	-14	0	4.9*	1	5
Cc1nc2cnc(-c3ccc(O)cc3)cn2c1NC(=O)CC1CCOCC1	24	16	0	12*	0	7
CC(=O)Nc1ccccc1NC(=O)c1cc([N+](=O)[O-])ccc1Cl	3	-4	0	1	/	/
CC(C)C(=O)N1C2=C(C(=O)c3ccccc32)C(c2ccc([N+](=O)[O-])cc2)c2c1n(C)c(=O)n(C)c2=O (stereo not given)	-8	-15	0	0	/	/
CC(=O)C1C2=C(CC(C)(C)CC2=O)OC2=C1C(=O)CC(C)(C)C2	-12	3	0	6.7*	0	-4
CC(C)C(c1nnnn1Cc1ccc(F)cc1)N1CCN(C2CCCC2)CC1 (stereo not given)	4	17	0	-1	/	/
CCOC(=O)c1ccc(NC(=O)COc2ccc(CC)cc2)cc1	3	4	0	4.9*	0	-1
Cc1ccc([N+](=O)[O-])cc1NC(=O)Cc1ccc(F)cc1	0	7	0	5.4*	-1	-11
CSc1ncc(CN2CCCC(CNC(=O)c3cccc(C(F)(F)F)c3)C2)cn1 (stereo not given)	4	7	0	0	/	/
COc1cc(CN2CCc3nnc(CNC(=O)C4CCOC4)n3CC2)cc(OC)c1 (stereo not given)	4	2	0	0	/	/
CC(C)N(C)Cc1nnnn1CC(=O)N1CCN(c2ccccc2O)CC1	6	-12	0	5.0*	1	-1
N#C/C(=C\c1ccc[nH]1)C(=O)N1CCc2ccccc2C1	-28	0	0	5.3*	1	9
CCOC(=O)c1sc(N)c(C#N)c1CSc1nnc(Nc2ccc(C)cc2)s1	27	12	0	-1	/	/
O=C(Cc1ccccc1)NCc1nnc2n1CCN(C/C(Cl)=C/c1ccccc1)CC2	7	-12	0	0	/	/
CC[C@H](C)[C@@H]1NC(=O)[C@H]2CN(CC3CCCCC3)CCN2C1=O	-4	14	0	-1	/	/
CN1CCc2c(sc(NC(=O)c3ccc(Cl)s3)c2-c2nc3ccccc3s2)C1	-3	-12	0	0	/	/
Cc1nc(CCNC(=O)CC2C(=O)NCCN2Cc2cccc3ccccc23)sc1C (stereo not given)	-1	6	0	5.5*	1	2
O=C(Nc1cccnc1)c1cccs1	40*	-2	0	8.9*	-1	-9
CN1C(=O)/C(=c2\sc3nc(=O)c(Cc4ccccc4)nn3c2=O)c2ccccc21	3	15	0	5.5*	0	4
Cc1cc(OCCOCCNC(C)(C)C)cc(C)c1Cl	0	31	0	1	/	/
CC(C)n1cnc2c(Nc3ccccc3)nc(-c3cccc(N)c3)nc21	13	6	0	-1	/	/
COC(=O)c1ccc(C2C3=C(CC(C)(C)CC3=O)N(c3cccc(C(F)(F)F)c3)C3=C2C(=O)CC(C)(C)C3)cc1	8	2	0	6.8*	1	-4
Cc1ccc(-c2nnc(C3CCN(S(=O)(=O)c4ccc(Cl)s4)CC3)o2)cc1	5	0	0	7.0*	0	-1
COc1ccc(-c2cc(O)c3c(C)oc(C)c3c(=O)c2)cc1	4	1	0	0	/	/
SMILES	TEAD-YAP inh	MITF primary	FBW7 activator	GPR151 activ	GPR151 conf act	GPR119 ag
CCOC(=O)c1ccc(OCC2c3cc(OC)c(OC)cc3CCN2C(=O)/C=C/c2ccco2)cc1 (stereo not given)	4	1	0	0	/	/
COc1cc(CN2CCN(Cc3cccc(C)c3)CC2)cc(OC)c1	-10	42	0	1	/	/
Cc1cc(Nc2ccc(N3CCOCC3)cc2)nc(Nc2ccccn2)n1	12	8	0	3	/	/
CCCCC(=O)Nc1ccc(NC(=O)c2ccccc2Cl)c(OC)c1	-21	-4	0	1	/	/
CCOc1ccc(C2=C/C(=C/c3cccs3)C(=O)O2)cc1	1	4	0	5.8*	-1	12
COc1ccc(-c2ocnc2C(=O)N2CCN(c3cccc(C)c3)C(C)C2)cc1OC (stereo not given)	-3	13	0	0	/	/
CC(C(=O)Nc1cccc([N+](=O)[O-])c1)N1C(=O)C2C3C=CC(C4CC34)C2C1=O (stereo not given)	-1	9	0	8.6*	0	-9
CC(C)(S)C(=O)N[C@@H](CS)C(=O)O	-2	-9	0	-2	/	/
Cc1ccc(C(=O)/C=C/C=C/C=C/N(C)C)o1	-4	16	0	-1	/	/
CC(Oc1ccc(Cl)cc1Cl)C(=O)O/N=C(\N)c1ccncc1 (stereo not given)	-6	0	0	2	/	/
COc1ccc(OC)c(/C(O)=C/C(=O)C(=O)Nc2cc([N+](=O)[O-])ccc2OC)c1	6	18	0	0	/	/
COC(=O)C(C)N1C(=O)S/C(=C/c2cccn2C)C1=O (stereo not given)	-7	11	0	5.5*	0	6
O=C(CCC(=O)OCc1ccc([N+](=O)[O-])cc1)OCc1ccc([N+](=O)[O-])cc1	-7	-2	0	5.5*	0	5
COc1ccc(N2CCOCC2)cc1Nc1cc(Nc2ccccn2)c(C(F)(F)F)cn1	-2	19	0	-1	/	/
O=C(Cc1cn(-c2ccc(Cl)nn2)c2ccccc12)NCCOc1ccccc1	2	5	0	6.9*	0	-2
O=C(NCSc1ncccn1)c1ccccc1	-4	-10	0	7.6*	-1	-15
Cc1nnc(SCC(=O)N2c3ccccc3Sc3ccccc32)n1N	9	8	0	7.4*	0	-3
c1cc(Nc2ccc3c(c2)OCO3)nc(Nc2ccc(N3CCOCC3)cc2)n1	71*	2	0	5.1*	1	27
O=C1[C@@H]2C[C@H](NCc3cnn(-c4ccccc4F)c3)CN2C(=O)[C@@H]2CCCN12	-3	18	0	-1	/	/
COc1ccc(COC(=O)C2=C(C)NC3=C(C(=O)CC(C)(C)C3)C2c2ccc(OC)cc2)cc1 (stereo not given)	3	-7	0	1	/	/
COc1cccc(-c2n[nH]c(=S)n2Cc2ccco2)c1OC	-10	11	1	9.1*	1	6
COc1cccc(CCN2C(=O)CCC2CCNCc2cccc(F)c2)c1 (stereo not given)	5	1	0	5.1*	0	6
COc1ccc(N2C(=O)NC(=O)/C(=C\c3ccc(F)cc3)C2=O)cc1	2	-5	0	5.5*	1	16
CCNC(=O)C(=O)NCC1CCCN1S(=O)(=O)c1ccccc1 (stereo not given)	0	23	0	7.2*	-1	1
